Compound activity as filed in PubChem.
This is a sample that favours compounds with a hit; in the whole collection about 2.1% have one here.
HIV Env fusion: inhibitors of HIV-1 Env-driven cell-cell fusion, primary screen, HeLa-JRFL effector, CEM21 target cells, luciferase | hit rate 1.1% among 360,000 | inhibition, % at 12.3 µM | AID 651610, 2012;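 active means mean replicate inhibition score of at least 50 and every replicate individually at or above 50; inconclusive means only one of the two criteria met; inactive means mean below 50 and not all replicates reaching 50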
AF4-AF9 inh: inhibitors of AF4 peptide binding to AF9, primary screen, biochemical, AlphaScreen, biotin-AF4 peptide, FLAG-AF9, single point; inhibition, % at 10 µM; hit rate 0.47% among 350,000; AID 651704, 2012;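 active means every replicate reaching a set inhibition limit, whatever the replicate mean, cut at about 25% in these data; inconclusive means mean inhibition reaches that limit but some replicates miss it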
Target sequence (P42568 whole entry, looked up): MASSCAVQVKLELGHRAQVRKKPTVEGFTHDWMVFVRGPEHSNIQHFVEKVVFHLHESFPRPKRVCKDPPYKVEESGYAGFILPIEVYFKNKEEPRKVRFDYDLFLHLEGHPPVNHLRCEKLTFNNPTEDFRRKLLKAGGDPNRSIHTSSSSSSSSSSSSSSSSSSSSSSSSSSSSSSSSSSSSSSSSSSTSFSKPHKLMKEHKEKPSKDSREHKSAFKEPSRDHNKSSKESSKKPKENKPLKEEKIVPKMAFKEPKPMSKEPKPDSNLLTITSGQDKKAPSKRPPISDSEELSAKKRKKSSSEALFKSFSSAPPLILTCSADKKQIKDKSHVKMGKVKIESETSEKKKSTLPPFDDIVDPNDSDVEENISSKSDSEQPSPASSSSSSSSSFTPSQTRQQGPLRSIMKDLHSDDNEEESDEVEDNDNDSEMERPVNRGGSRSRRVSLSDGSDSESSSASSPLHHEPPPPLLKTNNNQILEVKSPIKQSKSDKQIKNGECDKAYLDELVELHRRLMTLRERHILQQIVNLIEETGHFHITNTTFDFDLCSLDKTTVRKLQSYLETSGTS
PGC1a acetyl inh: inhibitors of PGC1a acetylation signal, primary screen, cell-based, U2OS, AlphaScreen, inhibitor mode; AID 651687, 2012; inhibition, % at 15.6 µM; hit rate 0.17% among 350,000; AlphaScreen anti-acetyl-lysine; with virally co-expressed GCN5 acetyltransferase;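 active means every replicate shows inhibition of at least 40%; inconclusive means mean inhibition at least 40% but some replicate below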
INS-1E GSIS act: GLuc luminescence reporter in INS-1E cells, primary screen for activators of glucose-dependent secretion of insulin; INS-1E GLuc reporter insulin secretion, 2-3 h; activation, % at 16.6 µM; hit rate 0.61% among 370,000; AID 743287, 2014;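 active means lowest replicate activation of at least 40%, so every replicate reaches that level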
NSD2 inh: NSD2 histone methyltransferase inhibitors, primary screen, biochemical, AlphaScreen, single concentration, set 2 | Histone-lysine N-methyltransferase NSD2 (Homo sapiens), O96028 | NSD2 peptide methylation, 120 min | inhibition, % at 12.5 µM | hit rate 0.54% among 310,000; in the data active means inhibition above about 50%
Numbers stand for hits; ! = not active in a repeat.

CN1C(=S)SC(/[N+]([O-])=C/c2cccnc2)C1(C)C (stereo not given) was read as HIV Env fusion inactive, PGC1a acetyl inh inactive and NSD2 inh inactive.
`CC(=O)NCCC(=O)Nc1cc(F)ccc1C` gave PGC1a acetyl inh inactive, INS-1E GSIS act inactive and NSD2 inh inactive.
For CCCCCn1c(=N)n(CC(O)COc2ccccc2OC)c2ccccc21 (stereo not given) the results were HIV Env fusion inactive, AF4-AF9 inh 50!, PGC1a acetyl inh inactive and INS-1E GSIS act inactive.
Screening C[C@@H]1CCCCO[C@@H](CN(C)Cc2ccc(C(F)(F)F)cc2)[C@H](C)CN([C@@H](C)CO)C(=O)c2cc(N(C)C)ccc2O1 returned HIV Env fusion inactive, AF4-AF9 inh 32.3, PGC1a acetyl inh inactive and INS-1E GSIS act inactive.
For Cc1ccc2c(C)c(C(=O)N(Cc3ccccc3)C3CCS(=O)(=O)C3)oc2c1 (stereo not given) the results were HIV Env fusion inactive, AF4-AF9 inh inactive, PGC1a acetyl inh inactive, INS-1E GSIS act inactive and NSD2 inh inactive.
`C=C(C)C(=O)Nc1nnc(-c2cccs2)s1` gave HIV Env fusion inactive, INS-1E GSIS act 118 and NSD2 inh inactive.
`O=C(CCCn1c(=S)[nH]c2cc3c(cc2c1=O)OCO3)N1CCN(c2ccc(Cl)cc2)CC1` gave HIV Env fusion 99 and NSD2 inh inactive.
`COC(=O)c1ccccc1-c1ccc(/C=N/NC(N)=O)o1` gave HIV Env fusion inactive, AF4-AF9 inh inactive, PGC1a acetyl inh inactive and NSD2 inh inactive.
`CC(=O)c1ccc2noc(-c3cccc(F)c3)c2c1` gave HIV Env fusion inactive, AF4-AF9 inh inactive, PGC1a acetyl inh inactive, INS-1E GSIS act inactive and NSD2 inh inactive.
For CN(CCc1ccccc1)C(=O)c1ccc(NC(=O)Cc2ccc(NC(=O)C3CCN(C(=O)C4CCC4)CC3)cc2)cc1 the results were HIV Env fusion inactive, AF4-AF9 inh 28.2, PGC1a acetyl inh inactive and INS-1E GSIS act inactive.
For CCc1ccc(NC(=S)N2CCC(NC(=O)C3CCCCC3)CC2)cc1 the results were HIV Env fusion inactive, AF4-AF9 inh inactive, PGC1a acetyl inh inactive, INS-1E GSIS act inactive and NSD2 inh inactive.
C[C@H]1CN([C@@H](C)CO)C(=O)Cc2cc(NC(=O)CCCCCC(=O)Nc3ccccc3N)ccc2O[C@@H]1CN(C)Cc1ccc(Oc2ccccc2)cc1 was read as HIV Env fusion inactive, AF4-AF9 inh inactive, PGC1a acetyl inh inactive and INS-1E GSIS act inactive.
Screening COc1cc(O)c(C(CCN2CCCC2)c2ccc(N(C)C)cc2)c(OC)c1 (stereo not given) returned HIV Env fusion inactive, AF4-AF9 inh 39, PGC1a acetyl inh inactive and INS-1E GSIS act inactive.
For COc1ccc(CN(C)C[C@H]2OCCCC[C@@H](C)Oc3ccc(NC(=O)Nc4ccc5c(c4)OCO5)cc3C(=O)N([C@H](C)CO)C[C@H]2C)cc1 the results were HIV Env fusion inactive, AF4-AF9 inh inactive, PGC1a acetyl inh inactive and INS-1E GSIS act inactive.
For CCOc1cccc(-c2nn(-c3ccccc3)cc2/C=C(/C#N)C(=O)NCCCn2ccnc2)c1 the results were HIV Env fusion inactive, INS-1E GSIS act inactive and NSD2 inh inactive.
`Cc1ccc(-n2ncc3c(=O)n(CC(=O)Nc4cccc(Cl)c4)cnc32)cc1C` gave PGC1a acetyl inh inactive, INS-1E GSIS act 257 and NSD2 inh inactive.
Screening Cc1ccc(C)c(N(C(=O)c2csnn2)C(C(=O)NC2CCCCC2)c2ccccn2)c1 (stereo not given) returned HIV Env fusion inactive, AF4-AF9 inh 37.3, PGC1a acetyl inh inactive, INS-1E GSIS act inactive and NSD2 inh inactive.
Cc1ccc2nc(NC(=O)CCCC(=O)O)sc2c1 was read as HIV Env fusion 69, AF4-AF9 inh inactive, INS-1E GSIS act inactive and NSD2 inh inactive.
Fc1ccc(N2CCN(Cc3nnc(-c4ccccc4)o3)CC2)cc1 was read as HIV Env fusion inactive, AF4-AF9 inh inactive, INS-1E GSIS act inactive and NSD2 inh inactive.
For CCCC(=O)C1=C(SCC)CC(C)(C)C(C(=O)OC)C1=O (stereo not given) the results were PGC1a acetyl inh inactive and NSD2 inh inactive.
`CC(=O)c1ccc2c(c1)N(Cc1ccccc1)C(=O)C(C)S2` (stereo not given) gave HIV Env fusion inactive, AF4-AF9 inh inactive, PGC1a acetyl inh inactive, INS-1E GSIS act 50 and NSD2 inh inactive.
`COc1ccc2c(c1)CCc1c(C(=O)NCc3ccc(Cl)cc3)noc1-2` gave HIV Env fusion inactive, PGC1a acetyl inh inactive, INS-1E GSIS act inactive and NSD2 inh inactive.
For Oc1ccc(/C=N/Nc2cc(N3CCCC3)nc(N3CCCC3)n2)cc1O the results were HIV Env fusion inactive, AF4-AF9 inh inactive, INS-1E GSIS act inactive and NSD2 inh 110.
`CCOc1cc(/C=C2\CN(C)C/C(=C\c3ccc(O)c(OCC)c3)C2=O)ccc1O` gave HIV Env fusion inactive, AF4-AF9 inh inconclusive, PGC1a acetyl inh 53.2 and INS-1E GSIS act inactive.
`O=C1C(=O)c2ccccc2C(O)=C1CCCCl` gave PGC1a acetyl inh inactive and NSD2 inh 106.
Nc1cc2[nH]c(=O)c3ccccc3c2cc1Br was read as HIV Env fusion inactive, AF4-AF9 inh inactive, INS-1E GSIS act inactive and NSD2 inh inactive.
CCC1(C)Cc2ccccc2-c2nc(SC)[nH]c(=O)c21 (stereo not given) was read as HIV Env fusion 80.0, AF4-AF9 inh inactive, INS-1E GSIS act 60.2 and NSD2 inh inactive.
For COc1cccc2c1C(=O)C=C(C)C2=O the results were AF4-AF9 inh inactive, INS-1E GSIS act inactive and NSD2 inh inactive.
Oc1ccc(NCc2cccc(OCc3ccccc3)c2)cc1 was read as HIV Env fusion inactive, AF4-AF9 inh inactive, INS-1E GSIS act inactive and NSD2 inh inactive.
`O=C(CSCCNS(=O)(=O)c1ccccc1)Nc1ccccc1` gave PGC1a acetyl inh inactive and NSD2 inh inactive.
For CCCCCCn1c2c(c(=N)c3c1CCC3)CCC2 the results were HIV Env fusion 81.4, PGC1a acetyl inh inactive, INS-1E GSIS act inactive and NSD2 inh inactive.
`COc1ccc2c(c1)OC[C@H]1[C@H]2N2C(=O)c3cc(OC)c(OC)cc3NC(=O)[C@@]2(C)[C@H]1c1ccccc1` gave HIV Env fusion inactive, AF4-AF9 inh inactive and INS-1E GSIS act inactive.
`CC(C)c1nc2sc3c(NCc4ccco4)ncnc3c2c2c1COC(C)(C)C2` gave PGC1a acetyl inh 59 and NSD2 inh inactive.
O=[N+]([O-])c1ccccc1Sc1nccn1Cc1ccccc1 was read as HIV Env fusion inactive, INS-1E GSIS act 54 and NSD2 inh inactive.
